Measurements taken from PubChem BioAssay (EPA / NIEHS).
Inconclusive results are not listed. Active and inactive are the calls of the source. How the source made its calls: active means hit-call score of the fitted dose curve at least 0.9, where 1 is the maximum; inconclusive means response in the unintended direction; inactive means score below 0.9.

Experiment: IUF_NPC1_cytotoxicity_72hr: Cytotoxicity Assessment at 72 hours in the Leibniz Research Institute for Environmental Medicine (IUF) Neural Progenitor Cell Proliferation Assay (NPC1) (AID 2284332);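 further: rising LDH signal means more cytotoxicity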
Outline: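 Human fetal neural progenitor spheres (0.3 mm) in EGF/FGF proliferation medium, 37C, exposed 72 h without renewal. LDH release in supernatant read by resorufin fluorescence; gain of signal scored relative to dynamic range.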

SMILES | outcome
C/C(=C/C=C/[C@@H](C)C(=O)O)[C@H]1CN[C@H](C(=O)O)[C@H]1CC(=O)O | inactive
CP(=O)(O)CCC(N)C(=O)O (stereo unspecified) | inactive
[O-][Cl+3]([O-])([O-])O | inactive
CCOP(=S)(OCC)SCS(=O)C(C)(C)C (stereo unspecified) | inactive
Cn1nc(C(F)(F)F)c(CS(=O)(=O)C2=NOC(C)(C)C2)c1OC(F)F | inactive
CC1(C)C(C=C(Cl)c2ccc(Cl)cc2)C1C(=O)OC(C#N)c1ccc(F)c(Oc2ccccc2)c1 (stereo unspecified) | inactive
CCOP(=O)(Oc1cnc(C(C)(C)C)nc1)OC(C)C (stereo unspecified) | inactive
CC1(C)[C@H](C=C(Cl)Cl)[C@H]1C(=O)OCc1c(F)c(F)cc(F)c1F | inactive
CC1(C)C(C=C(Cl)Cl)C1C(=O)O[C@H](C#N)c1cccc(Oc2ccccc2)c1 (stereo partly specified) | inactive
CCOP(=O)(OCC)OC(Cl)C(Cl)(Cl)Cl (stereo unspecified) | inactive
CCOP(=O)(OCC)SCSC(C)(C)C | inactive
CC1(C)[C@@H](C=C(Cl)Cl)[C@@H]1C(=O)O[C@@H](C#N)c1ccc(F)c(Oc2ccccc2)c1 | inactive
COP(=O)(OC)SCN1C(=O)c2ccccc2C1=O | inactive
CC(=O)[O-].[Tl+] | inactive

Experiment: CCTE_Mundy_HCI_iCellGluta_NOG_NeuriteCount: CCTE's Neurite Outgrowth Assay in iCellGluta cells for Neurite Count, Mundy Lab (AID 2284342);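 further: chemical exposure about 48 hours starting 2 hours after plating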

SMILES | outcome | AC50
CCOP(=S)(OCC)SCS(=O)C(C)(C)C (stereo unspecified) | inactive | –
C#CCN(C)[C@H](C)Cc1ccccc1 | inactive | –
Cn1nc(C(F)(F)F)c(CS(=O)(=O)C2=NOC(C)(C)C2)c1OC(F)F | inactive | –
CC1(C)C(C=C(Cl)c2ccc(Cl)cc2)C1C(=O)OC(C#N)c1ccc(F)c(Oc2ccccc2)c1 (stereo unspecified) | – | 74.1 µM (active)
CCOP(=O)(Oc1cnc(C(C)(C)C)nc1)OC(C)C (stereo unspecified) | inactive | –
CC1(C)[C@H](C=C(Cl)Cl)[C@H]1C(=O)OCc1c(F)c(F)cc(F)c1F | – | 19.9 µM (active)
CC1(C)C(C=C(Cl)Cl)C1C(=O)O[C@H](C#N)c1cccc(Oc2ccccc2)c1 (stereo partly specified) | inactive | –
CCOP(=O)(OCC)OC(Cl)C(Cl)(Cl)Cl (stereo unspecified) | inactive | –
CCOP(=O)(OCC)SCSC(C)(C)C | – | 21.9 µM (active)
CC1(C)[C@@H](C=C(Cl)Cl)[C@@H]1C(=O)O[C@@H](C#N)c1ccc(F)c(Oc2ccccc2)c1 | inactive | –
COP(=O)(OC)SCN1C(=O)c2ccccc2C1=O | inactive | –
CC(=O)[O-].[Tl+] | – | 2.26 µM (active)
